Assay outcomes deposited in PubChem BioAssay by National Center for Advancing Translational Sciences (NCATS).
Shown is part of a subset that was picked to be rich in hits.
Shiga inhibitor – A qHTS for Small Molecule Inhibitors of Shiga Toxin | Vero cells, Shiga toxin protein synthesis inhibition reporter | inhibition, % at 38.7 µM | 290,000 tested, 9.2% active; in the data active means inhibition mostly above about 28%, no sharp cut-off; inactive means mostly below about 43%; further: 0% is about no effect
AMA1 RON2 block – qHTS for Inhibitors of AMA1-RON; Towards Development of Antimalarial Drug Lead: Primary Screen. AlphaScreen AMA1-biotinylated RON2 peptide binding. Potency, µM (titrated, usually from 58.2 µM), for inactives: at the top dose activity change, negative = inhibition, actives largely listed as inhibitors. 360,000 tested, 0.2% active. AID 720542, 2013; active means well fitted inhibition curve with a large enough effect; inconclusive means small, poorly fitted or top-dose-only effect; inactive means no such curve, though single readings can be large or run the other way;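 further: potency means the concentration at half of the fitted maximal effect; 0% = vehicle wells and -100% = peptide control; nearly all actives have a fitted effect of over 45% in size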
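AMA1 (3D7) with his tag at 25 nM final met compounds first, then biotinylated RON2 peptide at 25 nM; detection used donor plus acceptor beads, 10 µg/mL apiece, read by AlphaScreen after 30 min at room temperature.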
Marburg entry inh – qHTS for inhibitors of binding or entry into cells for Marburg Virus | Marburg virus pseudotyped entry inhibition, cell reporter | Potency, µM (titrated, usually from 37.8 µM), for inactives: at the top dose activity change, negative = inhibition, usual class: inhibitors | 300,000 tested, 1.8% active; calls by dose curve; tested in HEK293 cells; further: potency means the concentration at half of the fitted maximal effect; on the % scale 0 is the no-effect control and ±100 the full control effect
Cycloheximide cs – Cycloheximide Counterscreen for Small Molecule Inhibitors of Shiga Toxin | cell reporter, cycloheximide protein synthesis inhibition counterscreen | max response, % | 300,000 tested, 12% active | AID 2314, 2010; in the data active means max response mostly above about 13%, no sharp cut-off; inactive means mostly below about 14%; further: read at 38.3 µM for the half of the compounds with a filed dose; 0% is about no effect
LASV entry inh – qHTS for Inhibitors of binding or entry into cells for Lassa Virus. 300,000 tested, 1.2% active. Potency, µM (doses to about 37.9 µM), for the others: at the highest dose activity change, negative = inhibition, actives largely listed as inhibitors. Lassa virus pseudotype entry inhibition, cell reporter. AID 540256, 2011; calls by dose curve; tested in HEK293 cells; further: potency means the concentration at half of the fitted maximal effect; on the % scale 0 is the no-effect control and ±100 the full control effect; nearly all actives have a fitted effect of over 50% in size
Active calls of the source: *; u = inconclusive; x = not tested or not shown; + = active, no number; [ ] = remark or other dose.

SMILES	Shiga inhibitor	AMA1 RON2 block	Marburg entry inh	Cycloheximide cs	LASV entry inh
CC(C)c1ccc(/C=C2\CC/C(=C\C=N\N(C)C)C2=O)cc1	125*	-14%	16%	55*	-6%
CCOC(=O)Cc1csc(NC(=O)c2cc3ccccc3o2)n1	54*	7%	u	23*	-6%[46.1 µM]
COc1ccc(CNC(=O)c2cc3c(=O)n(Cc4cccs4)ccc3nc2C)cc1	x	x	x	x	-26%[46.1 µM]
CC[n+]1c(/C=C/N(C)c2ccccc2)sc2ccc(Cl)cc21	2	-8%	2.9µM*	-2	u
CCC(C)NC(=O)CSc1ccc(NC(C)=O)cc1 (stereo not given)	-2	4%	-11%[46.1 µM]	-5	-3%
COc1cccc(S(=O)(=O)N2CCN(S(=O)(=O)c3ccc4c(c3)OCCO4)CC2)c1	-13	x	x	-6	x
O=C1c2cc(O)c(O)cc2OC(c2ccc(O)c(O)c2)C1O (stereo not given)	x	-3%	28%	x	2%[46.1 µM]
COc1ccccc1N/C=C/c1onc(C)c1[N+](=O)[O-]	19	10%	x	21	x
CCN(CC)CC(=O)Nc1ccc2c(c1)Nc1ccccc1CC2	33*	u	u	21*	-14%
Clc1ccccc1CONc1ncnc2nonc12	+	-2%	-37%	31*	12%
CC(C)CCN1C(N(C)C)=NC[C@@H]1C	x	7%	x	x	x
COc1ccc(/C=N/Nc2nc(N3CCCC3)nc(N3CCCC3)n2)c(OC)c1OC	13	18%	u	-5	1%
CCC1CCCCN1C(=O)Cn1nc([N+](=O)[O-])c(Cl)c1C (stereo not given)	-7	13%	-7%[46.1 µM]	-1	19%[46.1 µM]
COc1ccc(Nc2ncnc3c2cnn3-c2ccc(C)cc2)cc1Cl	x	x	x	x	20%[46.1 µM]
Cc1ccc(CN=c2c([N+](=O)[O-])nn(-c3ccc(Cl)cc3)n2O)cc1	33	-4%	x	44*	x
COc1ccccc1/C=N/NC(=O)c1ccc2c(c1)OCO2	81*	8%	4%	24*	8%
O=C(COc1cccnc1[N+](=O)[O-])NCc1ccccc1	-13	5%	x	-1	x
Nc1c(C(=O)OCC(=O)Nc2cccc([N+](=O)[O-])c2)[nH]c(=O)[nH]c1=O	x	11%	-2%	x	11%
CS(=O)(=O)N1CCC(n2c(C(F)(F)F)nc3cccnc32)CC1	x	x	x	x	10%[46.1 µM]
COc1cc2c(cc1OC)[C@@H]1O[C@](c3ccsc3)(C2)Oc2c1c(=O)oc1ccc(F)cc21	x	x	28%[14.2 µM]	x	x
Cc1cc(C(=O)OCC(=O)Nc2cc(S(=O)(=O)N(C)C)ccc2C)c2ccccc2n1	-15	-24%	-17%	-2	6%
Cc1c(C(=O)Nc2nc3ccccc3[nH]2)oc2ccccc12	100*	48%	u	47*	u
COC(=O)c1ccc(NC(=O)C(=O)c2cccn2C)cc1	54*	10%	x	29*	x
O=C(O)/C=C/c1cn(-c2ccccc2)nc1-c1ccc2c(c1)OCCO2	21	-21%	-7%[46.1 µM]	-2	0%
NC(N)=N/N=C/c1cn(-c2ccccc2)nc1-c1cccs1	10	-10%	23µM*	15	u
SMILES	Shiga inhibitor	AMA1 RON2 block	Marburg entry inh	Cycloheximide cs	LASV entry inh
CSc1nc(-c2ccccc2)c(-c2ccccc2)[nH]1	-8	-9%	-25%	-2	-2%
O=[N+]([O-])c1nn(-c2ccc(Cl)cc2)n(O)c1=NCc1ccncc1	36	8%	x	17	x
Cc1ccc(Nc2cc(C)nc3c(C)cccc23)cc1	-4	0%	10µM*	7	3%[46.1 µM]
Cc1cc(C)cc(NC(=O)Cn2c(=O)n(C(C)C)c(=O)c3oc4ccccc4c32)c1	x	x	x	x	19%[46.1 µM]
CC(=O)NC(C)c1nc2ccccc2n1Cc1ccccc1Cl (stereo not given)	x	x	-2%[46.1 µM]	x	-1%[46.1 µM]
CCOC(=O)N1CCN(C(=O)c2ccc3oc(CCc4ccccc4)nc3c2)CC1	x	-10%	x	x	x
COc1ccc(OC)c2c1sc(=NC(=O)c1ccco1)n2C	-8	15%	x	-2	x
Cc1ccc(C(=O)NCCNc2ccc(Cl)cc2[N+](=O)[O-])o1	13	-16%	-1%	-2	0%
Cc1nn(-c2ccccc2)c2sc(C(=O)NC3CC3)cc12	81*	4%	1%	52*	u
CCOC(=O)CSc1nc2ccc(N3CCOCC3)cc2c(=O)n1Cc1ccccc1	51	77%	3%	18*	u
COc1cccc(Cn2cc(-c3cccc(C(F)(F)F)c3)nn2)c1	-1	27%	x	-1	x
CC(CCc1ccccc1)NC(=O)COC(=O)c1cc(NS(=O)(=O)c2ccc(Cl)c([N+](=O)[O-])c2)ccc1O (stereo not given)	-9	2%	2.5µM*	-4	-12%
O=C(CN(Cc1ccccc1Cl)C(=O)CNS(=O)(=O)c1ccc(F)cc1)NCC1CCCO1 (stereo not given)	4	-7%	1%[46.1 µM]	-6	0%
COC(=O)c1ccccc1NC(=O)c1cc2ccccc2o1	40	7%	-11%[46.1 µM]	17	-1%[46.1 µM]
Cc1cccc(NC(=O)Cn2c(/C=C/c3ccccc3)nc3ccccc32)c1	111*	15%	-9%	28*	0%
CCc1nn(CC(=O)NCc2ccccc2)c(=O)c2cccn12	x	x	u	x	11µM*
CCCCCC(=O)N1C[C@@H](O)[C@H](n2cc(COC(=O)c3ccccc3)nn2)C[C@@H]1c1ccc(Cl)cc1	x	22%	x	x	x
O=C(Nc1ccc(OCc2cc(=O)n3c4c(sc3n2)CCCC4)cc1)c1ccccc1	x	x	3%[46.1 µM]	x	1%[46.1 µM]
O=C(Nc1ccc2c(c1)CCC2)Nc1ccc2c(c1)OCO2	134*	-5%	x	47*	x
CCOc1ccc(N2CC(C(=O)Nc3ccc4c(c3)OCCO4)CC2=O)cc1 (stereo not given)	62*	2%	-23%[46.1 µM]	50*	15%
COc1cc(OC)cc(C(=O)Oc2c(CN3CCOCC3)cc(Cl)c3cccnc23)c1	35	47%	-16%[46.1 µM]	8.0*	u
CCOC(=O)c1csc(NC(=O)c2cccs2)n1	103*	-2%	x	33*	x
O=C(c1ccc2ncsc2c1)N1CCCCC1	-20	-1%	14%[46.1 µM]	2	u
O=C(NCC1CCCN(C(=O)c2cccnc2)C1)c1ccc(-c2ccccc2)cc1 (stereo not given)	4	-5%	0%[46.1 µM]	7	u
CN(C(=S)Nc1cccnc1)c1ccc(O)cc1	23*	-14%	-11%	9	-10%
SMILES	Shiga inhibitor	AMA1 RON2 block	Marburg entry inh	Cycloheximide cs	LASV entry inh
O=[N+]([O-])c1cc(Br)c(Nc2ccccc2)c([N+](=O)[O-])c1	22	25µM*	x	16	x
C=CCNc1oc(-c2cccs2)nc1C#N	51*	12%	-11%	19*	18%
CC(C)(C)C(=O)[C@@H]1[C@@H]2C(=O)N(c3ccc4c(c3)OCCO4)C(=O)[C@@H]2C2c3ccccc3C=CN21 (stereo not given in full)	21	-12%	-3%	16*	-13%
Cc1cnc(C(=O)Nc2nnc(C3CC3)s2)cn1	23	-1%	-7%	32*	0%
Cc1cc(C)cc(C(O)c2ncc(-c3ccccc3C)[nH]2)c1 (stereo not given)	x	-4%	x	x	x
O=C(c1ccc(COc2ccccc2Cl)o1)N1CCN(c2ccccc2)CC1	-13	u	x	-3	x
